Assay results reported in PubChem BioAssay (Tox21).
Results filed as inconclusive are left out. Where a call stands in place of a potency, no number is given. Values without a mark were called inactive. The source made the active and inactive calls. Calls come from the whole dose curve.

Test: p53 small molecule agonists, cell-based qHTS assay: qHTS cell viability counter screen (AID 1963581); note: nearly all actives have a fitted effect of over 45% in size
Conditions: p53RE-bla HCT-116 viability, ATP luminescence, 16 h; series mostly up to 66 µM; activity change, negative = cytotoxicity: at the top concentration
Source text: National Center for Advancing Translational Sciences [NCATS]
Division of Preclinical Innovation [DPI]
U.S. Environmental Protection Agency [EPA]
National Institutes of Environmental Health Sciences [NIEHS]
National Toxicology Program [NTP]
U.S. Food and Drug Administration [FDA]
p53, a tumor suppressor protein, is activated following cellular insult, including DNA damage and other cellular stresses. The activation of p53 regulates cell fate by inducing DNA repair, cell cycle arrest, apoptosis, or cellular senescence. The activation of p53, therefore, is a good indicator of DNA damage and other cellular stresses. The CellSensor p53RE-bla HCT-116 cell line (Invitrogen) contains a stably integrated beta-lactamase reporter gene under control of the p53 response elements. The activation of the reporter gene under culture conditions can be detected by fluorescence intensity. This cell line was used to screen the Tox21 compound library in a 1536-well plate format and to identify agonists that activate the p53 signaling pathway. The cytotoxicity of the Tox21 compound library against the p53 RE-bla HCT-116 cell line was tested in parallel by measuring the intra cellular ATP content in the same wells.
Tox21 Assay Protocol Summary:
The p53RE-bla cells were dispensed at 4,000 cells/5 ul/well in 1536-well black wall/clear bottom plates using a Multidrop dispenser. After the assay plates were incubated at a 37 C/5% CO2 incubator for 5 hours, 23 nL of compounds dissolved in DMSO, positive controls or DMSO only was transferred to the assay plate by a pin tool. The plates were incubated at 37 C for 16 hours. After 1 uL of LiveBLAzerTM B/G FRET substrate was added using a Flying Reagent Dispenser, the plates were incubated at room temperature for 2 hours, and fluorescence intensity was measured by an Envision plate reader. For cell viability readout that measures cytotoxicity, 4 ul/well of CellTiter-Glo reagent was added into the assay plates using a Flying Reagent Dispenser. After 30 min incubation at room temperature, the luminescence intensity in the plates was measured using a ViewLux plate reader.
Potency is the fitted concentration of half-maximal effect.

Compound	Potency	activity change, negative = cytotoxicity
CCc1cccc(C)c1N	inactive	
CCCCCCCCCCCCCCCC[N+](C)(C)Cc1ccccc1	37 µM (active)	
O=C(O)CCCCCCCCC(=O)O	inactive	
Cc1c(N(C)CS(=O)(=O)O)c(=O)n(-c2ccccc2)n1C	inactive	
Nc1cccc(C(F)(F)F)c1	inactive	
C=CCOC(=O)c1ccccc1C(=O)OCC=C	inactive	
CC(C)(Oc1ccc(Cl)cc1)C(=O)O	inactive	
CCCCCCOCCO	inactive	
CCC(O)OCCCOC (stereo not given)	inactive	
COCCOC(=O)c1ccccc1C(=O)OCCOC	inactive	
O=C(O)CCCCCCCC(=O)O	inactive	
Cc1ccccc1Cl	inactive	
O=C1NC(=O)c2ccccc21	inactive	
CCc1nc(N)nc(N)c1-c1ccc(Cl)cc1	13.1 µM (active)	
COCCOCCOCCO	inactive	
CCCCCCCC(=O)OC	inactive	
Cc1ccc(O)c(-n2nc3ccccc3n2)c1	inactive	
CCCCC(CC)COC(=O)c1ccc(N(C)C)cc1 (stereo not given)	inactive	
O=C(O)c1cn(-c2ccc(F)cc2)c2cc(N3CCNCC3)c(F)cc2c1=O	inactive	
OCC(O)CS (stereo not given)	inactive	

Compound	Potency	activity change, negative = cytotoxicity
CC(C)=CCO	inactive	
COc1ccc(C(=O)c2ccccc2O)c(O)c1	inactive	
C#C[C@]1(O)CC[C@H]2[C@@H]3CCC4=Cc5oncc5C[C@]4(C)[C@H]3CC[C@@]21C	inactive	
CNC(=O)Oc1ccc2c(c1)[C@]1(C)CCN(C)[C@@H]1N2C	inactive	
CCCCCCCCCCN	inactive	
C[C@]12C=CC(=O)C=C1CC[C@@H]1[C@@H]2[C@@H](O)C[C@@]2(C)[C@H]1CC[C@]2(O)C(=O)CO	inactive	
c1ccc(OCCOc2ccccc2)cc1	inactive	
O=C1O[C@H](CO)[C@@H](O)[C@H](O)[C@H]1O	inactive	
COC(=O)c1ccccc1	inactive	
CC(=O)OCc1ccc2c(c1)OCO2	inactive	
COC(C)COC(C)COC(C)CO (stereo not given)		13.3%
NNC(=O)c1ccncc1	inactive	
C[C@]12C[C@H](O)[C@H]3[C@@H](CCC4=CC(=O)CC[C@@]43C)[C@@H]1CC[C@@H]2C(=O)CO	inactive	
FC(F)(F)c1ccc(Cl)c(Cl)c1	inactive	
O=C(O)c1[nH]n(-c2ccc(S(=O)(=O)O)cc2)c(=O)c1N=Nc1ccc(S(=O)(=O)O)cc1	inactive	
CSc1ccc(Cl)cc1	inactive	
COc1ccc(NC(C)=O)cc1N	inactive	
NC(=O)c1ccccc1O	inactive	
CC1=C(/C=C/C(C)=C/C=C/C(C)=C/CO)C(C)(C)CCC1	inactive	
c1ccc2cc3c(ccc4ccccc43)cc2c1	inactive	
